# Laboratory results taken from PubChem BioAssay.
# Active and inactive are the calls of the source.
# Experiments:
# Albumin (Bos taurus) = Albumin (Bos taurus) (UniProt P02769); test: bovine serum albumin binders on microarray, profiling panel, artefact control for SMM control protein annotation, biochemical, small-molecule microarray, Alexa647 label, 635/667 nm fluorescence (AID 1118); conditions: BSA-A647 binding, fluorescence 635 nm, higher = more signal;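 also: score merges 667 nm emission intensity and signal-to-noise per printed compound spot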
# [1] = small-molecule microarray binders of probe aXIP, primary screen, biochemical, NeuroSMM set, 635/667 nm fluorescence (AID 1119); conditions: higher = more signal, called active from +8 up or from −8 down;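 also: probe is the protein aXip251-270 applied at 1 µg/mL to compound-printed slides; binding of probe to printed compounds measured as 667 nm fluorescence plus signal to noise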
# [2] = small-molecule binders of probe aNOTCH3, primary screen, biochemical, small-molecule microarray, 635/667 nm fluorescence (AID 1120); conditions: higher = more signal;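 also: probe is a biotin-tagged antibody raised against NOTCH3 rather than NOTCH3 protein; score merges spot fluorescence near 667 nm with spot signal to noise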
# [3] = small-molecule binders of probe aNOTCH2, primary screen, biochemical, small-molecule microarray, 635/667 nm fluorescence (AID 1121); conditions: higher = more signal;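 also: score merges feature fluorescence read at 667 nm with its signal to noise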
# [4] = biological target: Carbonic anhydrase 2 (Homo sapiens) (UniProt P00918); test: CAII small-molecule binders, profiling panel, biochemical, small-molecule microarray, Alexa647-labelled CAII (AID 1122); conditions: CAII-A647 binding fluorescence, higher = more signal
# [5] = COS7 lysate on small-molecule microarray, probe aHis, 635 nm (AID 1123); conditions: COS7 cell lysate, fluorescence, higher = more signal;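 also: z-score combines 667nm fluorescence intensity with signal-to-noise per printed compound spot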
# [6] = compound binding in COS7 lysate, probe aLAP1, primary screen, cell lysate, small-molecule microarray (AID 1124); conditions: probe aLAP1, fluorescence, higher = more signal;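 also: lysate comes from COS7 cells expressing LAP1 and is applied at 0.3 µg/mL; score merges spot fluorescence near 667 nm with signal-to-noise over triplicate slides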
# Sam68 (KHDRBS1) = test: Sam68 small-molecule binders, primary screen, biochemical, small-molecule microarray, 635 nm fluorescence (AID 1125); conditions: small-molecule microarray binding, higher = more signal;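 also: score merges 667 nm channel intensity with signal to noise over triplicate slides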
# [7] = test system: Chordin-like protein 2 (CHRDL2); test: CHRDL2 small-molecule binders, primary screen, biochemical, small-molecule microarray, 635 nm fluorescence (AID 1126); conditions: small-molecule microarray binding, fluorescence 635 nm; higher = more signal;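 also: printed compound slides probed with Chrdl2 protein at 4 µg/mL for 1 h at 4 C; score merges 667 nm emission intensity with signal to noise over three replicate slides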
# [8] = biological target: Concanavalin-A (Canavalia ensiformis) (UniProt P02866); test: ConA small-molecule binders, primary screen, artefact control for SMM control protein annotation, biochemical, small-molecule microarray, Alexa647 label, 635 nm (AID 1127); conditions: ConA-A647 binding fluorescence, higher = more signal;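 also: z combines 667 nm emission intensity with signal-to-noise across three replicate slides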
# [9] = anti-His antibody binders, primary screen, artefact control for SMM control protein annotation, biochemical, small-molecule microarray, 635 nm fluorescence (AID 1128); conditions: anti-His Alexa647 antibody binding, higher = more signal;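 also: score merges feature fluorescence with signal-to-noise for each printed compound spot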
# [10] = test system: Human papillomavirus type 1a E7 protein (residues 1-88); test: HPV1a E7 small-molecule binders, primary screen, biochemical, small-molecule microarray, residues 1-88, 635 nm (AID 1129); conditions: small-molecule microarray binding, fluorescence 635 nm; higher = more signal
# [11] = biological target: Focal adhesion kinase 1 (Homo sapiens) (UniProt Q05397); test: small-molecule microarray binders of FAK, primary screen, biochemical, 635/667 nm fluorescence, BSA, DTT (AID 1130); conditions: PTK2 binding, 635 nm fluorescence, higher = more signal;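 also: composite of spot emission at 667 nm and signal to noise over triplicate slides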
# [12] = test system: Fibrinogen (Alexa647-labelled); test: fibrinogen binders on compound microarrays, profiling panel, artefact control for SMM control-protein annotation, biochemical, small-molecule microarray, 635/667 nm fluorescence (AID 1131); conditions: fibrinogen-A647 binding fluorescence, higher = more signal;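 also: z-score merges 667 nm fluorescence with per-spot signal-to-noise over triplicate slides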
# [13] = biological target: Follistatin (Homo sapiens) (UniProt P19883); test: follistatin binders on small-molecule microarrays, primary screen, biochemical, small-molecule microarray, 635/667 nm fluorescence (AID 1132); conditions: FST binding, 635 nm fluorescence, higher = more signal
# [14] = biological target: Fibroblast growth factor 2 (Homo sapiens) (UniProt P09038); test: FGF2 binders on small-molecule microarrays, primary screen, biochemical, small-molecule microarray, 635/667 nm fluorescence (AID 1133); conditions: small-molecule microarray binding, FGF2, fluorescence 635/667; higher = more signal
# [15] = mitochondrial membrane potential change in A549 cells, profiling panel, cell-based, JC-1 fluorescence, basal, 24 h, 100 nL (AID 1138); conditions: higher = more signal;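 also: A549 lung adenocarcinoma cells under basal conditions with no added stimulus; test concentration not given here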
# Lefty1 = Lefty1 binders on small-molecule microarrays, primary screen, biochemical, small-molecule microarray, 635/667 nm fluorescence (AID 1139); conditions: small-molecule microarray binding, fluorescence 635/667; higher = more signal
# [16] = test system: wheat germ agglutinin (Triticum aestivum), Alexa647-labelled; test: wheat germ agglutinin binders on compound microarrays, profiling panel, artefact control for SMM control-protein annotation, biochemical, small-molecule microarray, 635/667 nm fluorescence (AID 1140); conditions: WGA-A647 binding, 635 nm fluorescence, higher = more signal;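 also: score merges 667 nm feature emission with signal to noise over triplicate slides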
# [17] = biological target: Luciferin 4-monooxygenase (Photinus pyralis) (UniProt P08659); test: firefly luciferase enzyme inhibitors, primary screen, biochemical, luminescence, purified enzyme, 2006 set (AID 1141); conditions: SteadyGlo luminescence, 30 min, higher = more signal, called active from +8 up or from −8 down;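 also: cell-free assay with purified firefly luciferase at 100 ng per well in PBS; test concentration not given here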
# Chain of Luciferin 4-monooxygenase (Photinus pyralis) (P08659 whole entry, looked up): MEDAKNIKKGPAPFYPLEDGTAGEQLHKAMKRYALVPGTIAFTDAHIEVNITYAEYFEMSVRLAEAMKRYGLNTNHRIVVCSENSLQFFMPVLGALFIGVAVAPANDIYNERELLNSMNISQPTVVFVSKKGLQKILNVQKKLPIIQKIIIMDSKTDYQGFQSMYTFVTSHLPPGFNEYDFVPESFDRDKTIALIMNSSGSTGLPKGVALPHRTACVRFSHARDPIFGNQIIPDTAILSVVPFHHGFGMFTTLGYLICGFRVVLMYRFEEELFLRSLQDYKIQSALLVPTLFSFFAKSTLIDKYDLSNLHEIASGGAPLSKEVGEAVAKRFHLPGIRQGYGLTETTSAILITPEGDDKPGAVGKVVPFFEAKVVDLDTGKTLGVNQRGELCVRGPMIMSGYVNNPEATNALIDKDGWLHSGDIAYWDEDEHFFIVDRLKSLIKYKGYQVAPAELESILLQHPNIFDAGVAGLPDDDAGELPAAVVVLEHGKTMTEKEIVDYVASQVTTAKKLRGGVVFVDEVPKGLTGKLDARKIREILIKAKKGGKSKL
# Chain of Concanavalin-A (Canavalia ensiformis) (P02866 whole entry, looked up): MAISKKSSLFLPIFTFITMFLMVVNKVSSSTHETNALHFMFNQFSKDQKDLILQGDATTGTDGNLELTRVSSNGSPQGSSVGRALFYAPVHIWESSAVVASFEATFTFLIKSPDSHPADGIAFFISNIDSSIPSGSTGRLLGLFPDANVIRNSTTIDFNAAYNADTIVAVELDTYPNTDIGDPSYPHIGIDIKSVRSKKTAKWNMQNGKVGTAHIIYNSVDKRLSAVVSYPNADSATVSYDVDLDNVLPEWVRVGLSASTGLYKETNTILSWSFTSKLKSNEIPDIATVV
# Chain of Fibroblast growth factor 2 (Homo sapiens) (P09038 whole entry, looked up): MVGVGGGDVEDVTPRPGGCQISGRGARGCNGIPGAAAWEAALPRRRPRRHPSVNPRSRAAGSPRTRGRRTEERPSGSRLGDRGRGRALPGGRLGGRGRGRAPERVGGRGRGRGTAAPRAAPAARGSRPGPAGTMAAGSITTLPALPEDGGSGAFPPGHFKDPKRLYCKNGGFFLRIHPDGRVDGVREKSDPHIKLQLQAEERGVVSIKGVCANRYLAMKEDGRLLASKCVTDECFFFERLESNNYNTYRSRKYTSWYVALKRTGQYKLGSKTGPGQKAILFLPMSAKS
# Chain of Follistatin (Homo sapiens) (P19883 whole entry, looked up): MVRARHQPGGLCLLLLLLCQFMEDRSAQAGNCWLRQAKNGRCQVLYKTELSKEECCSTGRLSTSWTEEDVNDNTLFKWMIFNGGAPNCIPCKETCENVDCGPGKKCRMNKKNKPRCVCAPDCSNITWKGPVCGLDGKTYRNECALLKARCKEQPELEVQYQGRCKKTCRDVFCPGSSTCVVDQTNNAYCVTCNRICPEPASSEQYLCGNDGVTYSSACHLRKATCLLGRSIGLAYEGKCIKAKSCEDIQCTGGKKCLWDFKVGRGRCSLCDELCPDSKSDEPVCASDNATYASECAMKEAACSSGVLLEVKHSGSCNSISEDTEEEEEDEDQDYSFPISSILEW
# Chain of Focal adhesion kinase 1 (Homo sapiens) (Q05397 whole entry, looked up): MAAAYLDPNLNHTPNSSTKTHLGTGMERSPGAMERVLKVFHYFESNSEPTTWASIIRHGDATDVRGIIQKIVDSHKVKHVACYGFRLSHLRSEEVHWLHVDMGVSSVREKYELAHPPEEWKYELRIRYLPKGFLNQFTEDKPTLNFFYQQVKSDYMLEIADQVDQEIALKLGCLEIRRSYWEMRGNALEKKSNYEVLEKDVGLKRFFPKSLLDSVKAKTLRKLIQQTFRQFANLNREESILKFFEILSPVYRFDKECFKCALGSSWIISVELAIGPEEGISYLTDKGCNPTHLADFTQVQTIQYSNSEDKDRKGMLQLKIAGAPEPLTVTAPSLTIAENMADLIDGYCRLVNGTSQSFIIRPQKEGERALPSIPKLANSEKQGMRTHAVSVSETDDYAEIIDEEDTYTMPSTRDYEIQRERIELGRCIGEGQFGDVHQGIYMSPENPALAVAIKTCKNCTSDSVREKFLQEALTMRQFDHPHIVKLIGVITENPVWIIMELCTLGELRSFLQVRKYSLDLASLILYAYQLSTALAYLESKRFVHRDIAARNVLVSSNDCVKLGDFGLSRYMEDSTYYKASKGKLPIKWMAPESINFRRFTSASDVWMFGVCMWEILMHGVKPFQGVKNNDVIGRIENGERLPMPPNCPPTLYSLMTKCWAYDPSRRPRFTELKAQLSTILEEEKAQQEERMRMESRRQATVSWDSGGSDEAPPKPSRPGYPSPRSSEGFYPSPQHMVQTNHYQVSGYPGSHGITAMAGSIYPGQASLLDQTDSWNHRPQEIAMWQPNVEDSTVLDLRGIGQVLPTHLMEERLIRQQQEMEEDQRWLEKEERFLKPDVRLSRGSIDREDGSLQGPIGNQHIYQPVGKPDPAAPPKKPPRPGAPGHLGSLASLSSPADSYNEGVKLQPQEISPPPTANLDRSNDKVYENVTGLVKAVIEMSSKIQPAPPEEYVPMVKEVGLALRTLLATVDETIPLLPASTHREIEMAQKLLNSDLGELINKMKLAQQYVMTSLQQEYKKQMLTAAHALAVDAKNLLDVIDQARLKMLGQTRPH
# Chain of Albumin (Bos taurus) (P02769 whole entry, looked up): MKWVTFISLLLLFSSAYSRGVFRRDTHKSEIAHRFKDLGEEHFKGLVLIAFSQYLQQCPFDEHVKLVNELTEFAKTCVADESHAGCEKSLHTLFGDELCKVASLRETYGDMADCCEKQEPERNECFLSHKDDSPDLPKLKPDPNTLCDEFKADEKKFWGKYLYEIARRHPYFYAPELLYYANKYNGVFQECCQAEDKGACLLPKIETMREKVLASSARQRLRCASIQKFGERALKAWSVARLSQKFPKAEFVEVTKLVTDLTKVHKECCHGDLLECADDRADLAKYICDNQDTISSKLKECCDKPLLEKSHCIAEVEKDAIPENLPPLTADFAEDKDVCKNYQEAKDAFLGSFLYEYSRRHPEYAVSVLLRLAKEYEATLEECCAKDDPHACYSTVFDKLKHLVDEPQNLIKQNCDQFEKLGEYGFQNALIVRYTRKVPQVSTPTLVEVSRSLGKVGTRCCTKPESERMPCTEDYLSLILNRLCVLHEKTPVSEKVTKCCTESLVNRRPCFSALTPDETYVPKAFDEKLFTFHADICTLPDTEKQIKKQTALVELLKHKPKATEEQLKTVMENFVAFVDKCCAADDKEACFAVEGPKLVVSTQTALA
Compound,composite z-score (Albumin (Bos taurus)),composite Z-score [1],composite z-score [2],composite z-score [3],composite z-score [4],composite z-score [5],composite z-score [6],composite z-score (Sam68 (KHDRBS1)),composite z-score [7],composite z-score [8],composite z-score [9],composite z-score [10],composite z-score [11],composite z-score [12],composite z-score [13],composite z-score [14],z-score [15],composite z-score (Lefty1),composite z-score [16],z-score [17]
COC(=O)[C@H](C)NC(=O)CCC1CC(OC(=O)NCc2ccc3c(c2)OCO3)CC2(CCCC(COC(=O)NCCCN3CCCC3=O)O2)O1 (stereo not given in full),0.328,0.3 (inactive),0.186,-0.293,0.167,0.639,0.261,1.26,0.826,0.872,0.23,1.03,0.174,0.861,0.602,1.42,-0.224,0.777,0.364,0.906 (inactive)
CCOC(=O)[C@H](Cc1ccccc1)NC(=O)CCC1CC(OC(=O)NCc2ccc3c(c2)OCO3)CC2(CCCC(COC(=O)NCCOc3ccccc3)O2)O1 (stereo not given in full),-0.245,-0.344 (inactive),0.0636,-0.034,0.109,1.52,-0.252,1.29,0.58,1.13,0.777,1.16,-0.0176,0.96,0.875,0.776,1.37,1.2,0.304,0.289 (inactive)
C[C@@H](c1ccccc1)N1C(=O)[C@H]2[C@H]3[C@H](O)[C@H](O)CC(=NOC[C@@H](O)COCc4ccco4)[C@H]3CC[C@H]2C1=O,-0.0559,-0.0004 (inactive),0.106,-0.189,-0.578,-0.795,0.565,-0.382,1.51,-0.832,0.0749,-1.09,-0.546,0.658,1.1,1.36,-0.882,1.05,0.0723,0.997 (inactive)
CC(=O)OC[C@H]1O[C@H](C#CCCc2ccccc2)C=C[C@@H]1OC(C)=O,0.829,-0.399 (inactive),0.106,-0.0727,0.376,2.2,-0.332,0.179,0.697,0.127,0.538,-0.417,-0.34,0.884,0.518,0.461,0.0303,1.22,-0.225,-0.97 (inactive)
O=C1C2=CC[C@H]3C(=O)N(C[C@@H]4CCCO4)C(=O)[C@H]3[C@H]2[C@H](O)[C@@H]2O[C@H]12,0.335,-0.275 (inactive),-0.183,-0.0928,-0.145,-0.534,-0.246,0.244,0.362,0.397,0.286,0.611,0.146,-0.0182,0.0235,0.0043,0.982,0.233,-0.153,-0.518 (inactive)
